The source of these data is PubChem BioAssay.

For part of these data: Results with a measured potency or affinity are listed apart. The source made the active and inactive calls.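 Rule for the calls, unless noted: active = primary screen active and over 50% activation in each of two duplicate runs; inactive = the rest.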

The subject of assay [1] is TRPC4 beta (transient receptor potential cation channel C4), mouse. Description: activators of mouse TRPC4 channel, confirmation, cell-based, Fluo4 calcium, HEK293 TRPC4beta/mu-opioid, duplicates, 10 µM (AID 2426;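 active = fluorescence ratio normalized to control raised more than 50% in primary screen plus both repeat runs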). Conditions: Fluo4 calcium fluorescence, at 10 µM; stronger effect = higher value.
The subject of assay [2] is transient receptor potential cation channel C4 beta (TRPC4), mouse. Description: activators of mouse TRPC4 channel, confirmation, cell-based, second round, Fluo4, HEK293 TRPC4beta/mu-opioid, 1 µM (AID 2461). Conditions: Fluo4 calcium fluorescence, at 1 µM; stronger effect = higher value.
Assay [3] concerns TRPC4 (transient receptor potential cation channel C4 beta), mouse. Kind of assay: positive allosteric modulators of mouse TRPC4, confirmation, cell-based, second round, Fluo-4, HEK293 TRPC4beta/mu-opioid, 1 µM (AID 2554;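 active = primary screen hit whose fluorescence ratio, in both repeats, exceeds the weak agonist control mean by 3 SD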). The settings on record: DAMGO EC20, Fluo-4 calcium flux, at 1 µM; stronger effect = higher value. Background: Calcium flux is commonly read through the fluorescence of an indicator in the cells.

For assay [4], the system named is TRPC4 beta (transient receptor potential cation channel C4), mouse. Kind of assay: positive allosteric modulators of mouse TRPC4, confirmation, cell-based, Fluo-4, HEK293 TRPC4beta/mu-opioid (AID 2555;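 active = primary screen hit whose calcium fluorescence ratio, in both repeats, exceeds the weak agonist control mean by 3 SD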). The settings on record: DAMGO EC20, Fluo-4 calcium flux, at 10 µM; stronger effect = higher value.
For assay [5], the target named is Short transient receptor potential channel 4 (Mus musculus) (UniProt Q9QUQ5). Kind of assay: inhibitors of mouse TRPC4 channel, confirmation, cell-based, Fluo4, HEK293 TRPC4beta/mu-opioid (AID 2636;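 active = calcium signal cut by more than 3 SD below the full-agonist control yet still positive, in both repeats and the earlier primary screen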). The settings on record: DAMGO, Fluo4 calcium flux, at 10 µM; stronger effect = higher value.
Chain of Short transient receptor potential channel 4 (Mus musculus) (Q9QUQ5 whole entry, looked up): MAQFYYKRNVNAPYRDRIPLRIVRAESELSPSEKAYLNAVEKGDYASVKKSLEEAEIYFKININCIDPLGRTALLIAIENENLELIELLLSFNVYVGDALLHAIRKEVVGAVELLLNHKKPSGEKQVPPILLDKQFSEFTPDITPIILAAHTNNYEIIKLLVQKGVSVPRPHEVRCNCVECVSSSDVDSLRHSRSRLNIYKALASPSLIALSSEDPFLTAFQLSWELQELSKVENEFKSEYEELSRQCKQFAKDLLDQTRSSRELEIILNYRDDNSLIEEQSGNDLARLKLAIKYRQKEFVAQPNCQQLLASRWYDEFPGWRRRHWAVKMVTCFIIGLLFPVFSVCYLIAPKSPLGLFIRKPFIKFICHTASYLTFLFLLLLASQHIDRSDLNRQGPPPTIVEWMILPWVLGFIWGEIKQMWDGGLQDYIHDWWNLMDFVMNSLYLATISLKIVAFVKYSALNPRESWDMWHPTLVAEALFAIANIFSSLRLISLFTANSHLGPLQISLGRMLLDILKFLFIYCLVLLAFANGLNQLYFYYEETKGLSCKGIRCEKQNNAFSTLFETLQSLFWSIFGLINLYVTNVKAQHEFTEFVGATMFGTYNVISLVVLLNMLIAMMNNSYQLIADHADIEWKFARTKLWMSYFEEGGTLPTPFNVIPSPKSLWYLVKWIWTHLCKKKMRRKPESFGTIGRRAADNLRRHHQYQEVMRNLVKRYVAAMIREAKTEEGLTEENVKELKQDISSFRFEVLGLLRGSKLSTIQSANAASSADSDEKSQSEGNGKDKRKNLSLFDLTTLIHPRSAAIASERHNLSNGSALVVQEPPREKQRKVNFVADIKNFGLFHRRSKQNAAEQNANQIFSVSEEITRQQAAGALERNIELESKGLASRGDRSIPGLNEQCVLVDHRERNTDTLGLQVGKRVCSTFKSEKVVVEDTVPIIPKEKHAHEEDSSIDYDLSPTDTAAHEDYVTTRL
Assay [6] shares this target. Kind of assay: inhibitors of mouse TRPC4 channel, confirmation, cell-based, second round, Fluo4, HEK293 TRPC4beta/mu-opioid, 1 µM (AID 2637;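 active = calcium signal ratio cut to more than 3 SD under the fully stimulated control mean yet still positive, in both repeats and the primary screen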). Conditions: Fluo4 calcium flux, DAMGO, at 1 µM; stronger effect = higher value.
For assay [7] the target is unchanged. Kind of assay: mouse TRPC4 channel activators, dose response, cell-based, HEK293 TRPC4/mu-opioid, Fluo-4 calcium (AID 434937;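 active = primary screen activator hit with a dose response curve and TRPC4 channel activation at any tested dose; inactive = no activation, no dose response, or not a primary hit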).
Assay [8] has the same target. Kind of assay: TRPC4 positive allosteric modulators, dose response, cell-based, HEK293 TRPC4/mu-opioid, Fluo-4 calcium, EC20 DAMGO (AID 434941;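 active = earlier screen potentiator hit that boosts the TRPC4 ion channel at some dose, with a dose response; inactive = no potentiation, no dose response, or not a prior hit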;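 note: calcium entry triggered by an EC20 dose of DAMGO at the co-expressed mu-opioid receptor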).
Assay [9] shares this target. Kind of assay: mouse TRPC4 channel inhibitors, dose response, cell-based, HEK293 TRPC4/mu-opioid, Fluo-4 calcium (AID 434942;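 active = primary screen inhibitor hit that blocks the TRPC4 channel at some tested dose, yielding a dose curve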).
Assay [10] addresses Short transient receptor potential channel 6 (Mus musculus) (UniProt Q61143). Kind of assay: inhibition of mouse TRPC6 channel, confirmation, selectivity assay for TRPC4 inhibitor project, cell-based, HEK293, membrane potential dye, duplicate (AID 434948;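 active = active in primary screen and both duplicates, each dropping signal beyond three positive-control SD with fluorescence still positive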). The settings on record: HEK293 TRPC6, membrane potential dye fluorescence, at 10 µM, stimulated with maximal-effect acetylcholine; stronger effect = higher value.

Assay [11] shares this target. Kind of assay: activation of mouse TRPC6 channel, confirmation, selectivity assay for TRPC4 activator project, cell-based, HEK293, membrane potential dye, duplicate (AID 434950;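 active = membrane potential signal rise above negative control mean plus 3 SD in both duplicates, also active in the earlier TRPC4 screen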). The settings on record: HEK293 TRPC6, membrane potential fluorescence, at 10 µM; stronger effect = higher value.
For assay [12] the target is unchanged. Description: TRPC6 potentiation by TRPC4 potentiator hits, confirmation, selectivity assay for TRPC4 potentiator project, HEK293 cells, membrane potential dye, duplicate (AID 434952;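 active = compound raising the membrane signal above positive-control mean plus 3 SD in both repeats, and a primary screen hit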). The settings on record: HEK293 TRPC6, membrane potential dye fluorescence, at 10 µM, maximal acetylcholine added after compound; stronger effect = higher value.
Assay [13] concerns the target Short transient receptor potential channel 4 (Mus musculus) (UniProt Q9QUQ5). Description: calcium flux activators in TRPC4/5HT1a cells, counter-screen for TRPC4 activator project, cell-based, second counter screen, HEK293 TRPC4/5HT1a, Fluo-4 (AID 434977;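 active = calcium signal rise above buffer-control mean plus 5 SD in both duplicates, and also a hit in the primary screen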). The settings on record: Fluo-4 calcium flux, at 10 µM; stronger effect = higher value.
Assay [14] is described as follows: calcium flux inhibitors in TRPC4/5HT1a cells, confirmation, counter-screen for TRPC4 inhibitor project, cell-based, second counter screen, HEK293 TRPC4/5HT1a, Fluo-4 (AID 434978;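 active = primary screen active whose calcium signal fell more than 3 SD beyond the full-serotonin control mean in both duplicate plates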;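 for outcome: serotonin given first at submaximal then at maximal dose after compound preincubation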). Conditions: Fluo-4 calcium flux, at 10 µM, serotonin added to trigger calcium flux; stronger effect = higher value.
The test system of assay [15] is TRPC4 (mouse), co-expressed with 5HT1a in HEK293. Description: calcium flux potentiators in TRPC4/5HT1a cells, confirmation, counter-screen for TRPC4 potentiator project, cell-based, second counter screen, HEK293 TRPC4/5HT1a, Fluo-4 (AID 434979;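 active = signal rise over 3 SD above mean of control wells given weak agonist, in both repeats and first screen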). The settings on record: Fluo-4 calcium flux, at 10 µM, serotonin added at its EC20 dose; stronger effect = higher value.
A short description of assay [16]: calcium flux activation in mu-opioid HEK293 cells, confirmation, counter-screen for TRPC4 activator project, cell-based, HEK293 mu-opioid receptor line (AID 449723;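 active = hit in primary screen, with calcium signal over 5 SD above buffer well mean in both duplicates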;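 note: counter screen cells carry the mu-opioid receptor alone and lack TRPC4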). Conditions: Fluo-4 calcium fluorescence, at 10 µM; stronger effect = higher value.
The nature of assay [17]: calcium flux enhancement in mu-opioid HEK293 cells, confirmation, counter-screen for TRPC4 allosteric potentiator project, cell-based, HEK293 mu-opioid receptor line (AID 449724;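 active = calcium signal rise more than 3 SD above the low-dose agonist control mean, in both duplicate plates and the primary screen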;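 note: HEK293 cells carrying mu-opioid receptor only with no TRPC4 channel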). Conditions: Fluo-4 calcium flux, at 10 µM, compound added before EC20 DAMGO stimulus; stronger effect = higher value.

Chain of Short transient receptor potential channel 6 (Mus musculus) (Q61143 whole entry, looked up): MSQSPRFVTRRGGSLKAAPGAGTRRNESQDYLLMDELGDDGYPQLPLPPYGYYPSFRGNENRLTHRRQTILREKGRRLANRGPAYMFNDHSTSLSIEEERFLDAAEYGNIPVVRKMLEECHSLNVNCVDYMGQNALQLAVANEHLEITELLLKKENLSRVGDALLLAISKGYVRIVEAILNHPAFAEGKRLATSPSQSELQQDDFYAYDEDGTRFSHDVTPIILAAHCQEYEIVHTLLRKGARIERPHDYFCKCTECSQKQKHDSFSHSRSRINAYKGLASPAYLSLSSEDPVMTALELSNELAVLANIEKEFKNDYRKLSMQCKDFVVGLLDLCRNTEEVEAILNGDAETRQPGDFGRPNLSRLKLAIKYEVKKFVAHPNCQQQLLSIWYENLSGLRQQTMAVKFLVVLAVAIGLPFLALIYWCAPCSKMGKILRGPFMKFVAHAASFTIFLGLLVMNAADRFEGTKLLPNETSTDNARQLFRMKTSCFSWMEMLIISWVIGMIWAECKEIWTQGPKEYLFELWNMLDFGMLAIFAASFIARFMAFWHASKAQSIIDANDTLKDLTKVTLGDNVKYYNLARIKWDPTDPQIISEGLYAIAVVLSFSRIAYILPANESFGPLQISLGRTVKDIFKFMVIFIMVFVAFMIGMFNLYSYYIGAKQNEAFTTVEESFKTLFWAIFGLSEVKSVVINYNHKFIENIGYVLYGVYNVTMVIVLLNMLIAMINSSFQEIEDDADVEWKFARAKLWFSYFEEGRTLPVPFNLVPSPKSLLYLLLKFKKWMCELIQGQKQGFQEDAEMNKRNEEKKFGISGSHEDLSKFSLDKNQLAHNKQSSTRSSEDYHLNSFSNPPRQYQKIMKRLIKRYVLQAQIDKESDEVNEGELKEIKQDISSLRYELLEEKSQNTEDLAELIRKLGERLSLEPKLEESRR

Turning to `Cc1cc(Nc2ccc3c(c2)OCCO3)c2cc(Cl)ccc2n1`, the outcome in assay [1], in assay [2], in assay [3], in assay [4], in assay [5] and in assay [6] was inactive. Moreover, the outcome in assay [7], in assay [8], in assay [9], in assay [10], in [11] and in [12] was inactive. The outcome in assay [13], in assay [14], in assay [15], in assay [16] and in assay [17] was inactive.

With `O=S(=O)(NCC1NCCc2ccccc21)c1ccccc1` (stereo not given), the result in assay [1], in assay [2], in assay [3], in assay [4], in assay [5] and in assay [6] was inactive. Further, the result in assay [7], in [8], in [9], in assay [10], in [11] and in assay [12] was inactive. The result in [13], in assay [14], in [15], in [16] and in [17] was inactive.

Regarding `O=C(Cc1cccs1)Nc1nc(-c2ccc(F)cc2F)cs1`, the result in [1], in assay [2], in assay [5], in [6], in [7] and in assay [8] was inactive. The result in assay [9], in assay [10], in [11], in assay [12], in [13] and in assay [14] was inactive. The outcome in assay [16] and in assay [17] was inactive. The potentiation was 24% (active) in assay [3], 65% (active) in assay [4] and 91.9% (active) in [15].

In the case of `Cc1ccc(C[n+]2cccc(-c3ccccc3)c2)c(C)c1`, the outcome in [1], in [2], in [3], in [4], in [5] and in assay [6] was inactive. The result in assay [7], in assay [8], in assay [9], in [10], in [11] and in assay [12] was inactive. Moreover, the outcome in assay [13], in [14], in [15], in assay [16] and in assay [17] was inactive.

As for `CN(C)CCOC(=O)C1(c2ccccc2)CCOCC1`, the outcome in assay [1], in assay [2], in [3], in [5], in assay [6] and in [7] was inactive. Moreover, the result in assay [8], in assay [9], in assay [10], in [11], in assay [12] and in assay [13] was inactive. Also, the outcome in assay [14], in [16] and in assay [17] was inactive. Also, the potentiation was 8% (active) in [4] and 23.2% (active) in assay [15].

As for `CC(=O)N1CC(c2ccccc2)C(c2ccc(Cl)cc2)=N1` (stereo not given), the result in [1], in assay [2], in assay [3], in [4], in assay [5] and in assay [6] was inactive. The result in assay [7], in [8], in [9], in assay [10], in [11] and in assay [12] was inactive. Moreover, the result in assay [13], in assay [14], in assay [15], in assay [16] and in [17] was inactive.

Turning to `O=C(COC(=O)c1cc2c(s1)CCCCC2)NC1CCS(=O)(=O)C1` (stereo not given), the outcome in assay [1], in assay [2], in assay [3], in [4], in assay [5] and in [6] was inactive. The outcome in assay [7], in assay [8], in assay [9], in [10], in [11] and in assay [12] was inactive. Also, the outcome in [13], in [14], in [15], in [16] and in assay [17] was inactive.

On to `CCN1C(=O)/C(=C/C=C2\N(CC)c3cc(S(=O)(=O)N(C)C)ccc3N2c2ccccc2)SC1=S`, for which the result in assay [1], in assay [2], in assay [3], in assay [5], in assay [6] and in [7] was inactive. Moreover, the result in assay [8], in assay [9], in [10], in assay [11], in [12] and in [13] was inactive. The outcome in assay [14] and in assay [16] was inactive. For the same compound, the potentiation is 13% (active) in assay [4] and 24.9% (active) in assay [15]. For the same compound, the activation in [17] is 996% (active).

On to `CC(C)(C)c1ccc(-c2nc3cc(N)ccc3o2)cc1`, for which the result in assay [1], in [2], in assay [3], in assay [4], in assay [5] and in [6] was inactive. Further, the outcome in assay [7], in assay [8], in [9], in [10], in assay [11] and in assay [12] was inactive. Further, the outcome in [13], in assay [14], in assay [15], in assay [16] and in assay [17] was inactive.

Take `CCNc1nc(NC(C)(C)C)nc(N2CCCC2)n1`: the outcome in [1], in [2], in [3], in assay [4], in [6] and in assay [7] was inactive. For the same compound, the outcome in assay [8], in assay [9], in assay [10], in [11], in [12] and in assay [13] was inactive. The outcome in [15], in [16] and in assay [17] was inactive. In addition, the inhibition was 77% (active) in assay [5] and 41.2% (active) in assay [14].

As for `CN(CCNS(=O)(=O)c1ccc2c(c1)oc(=O)n2C)Cc1ccccc1`, the outcome in [1], in [2], in assay [3], in [5], in assay [6] and in [7] was inactive. Besides, the result in [8], in assay [9], in [10], in assay [11], in assay [12] and in assay [13] was inactive. The result in [14], in [16] and in assay [17] was inactive. The potentiation in assay [4] is 8% (active); in [15], 13.7% (active).

As for `OC(CNCCc1ccc(C(F)(F)F)cc1)COc1ccc2ccccc2c1` (stereo not given), the outcome in assay [1], in [2], in assay [3], in assay [4], in assay [5] and in [6] was inactive. Also, the result in assay [7], in [8], in assay [9], in assay [10], in [11] and in assay [12] was inactive. The outcome in assay [13], in assay [14], in [15], in assay [16] and in assay [17] was inactive.

Turning to `CC[n+]1c(/C=C/Nc2ccccc2)sc2ccccc21`, the outcome in [1], in [2], in [3], in assay [4], in [5] and in assay [6] was inactive. Moreover, the outcome in assay [7], in assay [8], in assay [9], in [10], in assay [11] and in assay [12] was inactive. For the same compound, the result in [13], in assay [14], in [15], in assay [16] and in assay [17] was inactive.

Regarding `CCN1CCN(c2nc(N)c([N+](=O)[O-])c(Nc3ccc(C)cc3)n2)CC1`, the result in assay [1], in assay [2], in assay [5], in [6], in [7] and in [8] was inactive. Further, the outcome in assay [9], in assay [10], in assay [11], in [12], in [13] and in assay [14] was inactive. Further, the outcome in assay [16] and in assay [17] was inactive. Also, the values for the potentiation in assay [3], in assay [4] and in assay [15] were 22% (active), 13% (active) and 24.9% (active), respectively.

On to `O=C(Nc1ncc(Br)s1)C(Cc1ccccc1)n1cccc1` (stereo not given), for which the result in [1], in [2], in [3], in assay [5], in assay [6] and in assay [7] was inactive. Further, the outcome in assay [8], in [9], in assay [10], in [11], in assay [12] and in assay [13] was inactive. For the same compound, the result in assay [14], in [16] and in assay [17] was inactive. Besides, the potentiation in [4] is 26% (active); in assay [15], 7.42% (active).

The term inhibition denotes the share of the control response that was lost under treatment.
